Outcome data for 39 molecules are collected here from PubChem BioAssay (NCATS).

Records with an inconclusive call do not appear. Activity calls are given as the source filed them.

Estrogen receptor (Homo sapiens), sequence (P03372 whole entry, looked up): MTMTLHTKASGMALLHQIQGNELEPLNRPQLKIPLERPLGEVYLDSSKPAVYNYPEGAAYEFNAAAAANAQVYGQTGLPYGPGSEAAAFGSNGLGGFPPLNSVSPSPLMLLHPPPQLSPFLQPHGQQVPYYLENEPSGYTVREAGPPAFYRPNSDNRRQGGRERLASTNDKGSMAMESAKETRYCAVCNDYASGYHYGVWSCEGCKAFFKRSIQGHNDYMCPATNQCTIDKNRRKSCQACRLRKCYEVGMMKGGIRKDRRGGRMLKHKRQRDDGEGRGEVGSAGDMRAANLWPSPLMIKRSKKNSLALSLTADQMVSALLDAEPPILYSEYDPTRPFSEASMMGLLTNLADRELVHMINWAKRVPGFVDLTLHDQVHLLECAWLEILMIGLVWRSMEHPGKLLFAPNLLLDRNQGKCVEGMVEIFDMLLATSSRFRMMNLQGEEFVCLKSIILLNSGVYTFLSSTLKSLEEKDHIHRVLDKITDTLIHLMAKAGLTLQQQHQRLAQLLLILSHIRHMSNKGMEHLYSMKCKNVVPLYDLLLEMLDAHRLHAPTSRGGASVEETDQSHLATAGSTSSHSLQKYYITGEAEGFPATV

System in one assay: not listed separately
Description: qHTS Assay for Identification of Small Molecule Inducers of Hypoxia Response (AID 2120; active = well fitted curve in the direction sought with a large enough effect in the signal ratio, with a control signal flat, not every such curve was filed as active; the % refers to the signal ratio). The conditions noted are these: hypoxia response reporter cells, beta-lactamase ratio readout; series mostly up to 104 µM. In short, it runs like this: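 Reporter induction read as the CCF4 blue/green (460nm/530nm) emission ratio after 2.5 h dye loading at room temperature. ME-180 HRE-beta-lactamase cells received titrated compounds for 17 h at 37 degrees Celsius; AC50 values derived.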
As to `CC(C)=C1CCC(C)CC1=O` (configuration not stated), the result was inactive.

Consider `CNC(=O)N(c1ccccc1)c1ccccc1`, for which the result was inactive.

As for `OCCO`, the result was inactive.

As for `CC(C)(O)CCC(C)(C)O`, the outcome was inactive.

`Cc1cccc(C(=O)O)c1`: the result was inactive.

With `C/C(C=O)=C/c1ccccc1`, the result was inactive.

Regarding `Cc1cccc(C)c1O`, the outcome was inactive.

In the case of `CC(C)c1ccccc1`, the outcome was inactive.

Another assay concerns the target Estrogen receptor (Homo sapiens) (UniProt P03372). The assay is described as follows: qHTS assay for small molecule antagonists of estrogen receptor alpha signaling (AID 588513; active = well fitted curve in the direction sought with a large enough effect in the signal ratio, with a control signal flat, not every such curve was filed as active; the % refers to the signal ratio). The conditions noted are these: ER-alpha-UAS-bla HEK293, beta-lactamase ratio, antagonist mode; series mostly up to 76.9 µM. In short, it runs like this:
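Beta-lactamase reporter, antagonist mode, HEK 293 GripTite cells; 0.5nM E2 stimulus, 18 h, 37 C; CCF4 dye 2 h RT; fluorescence. IC50 and efficacy from Hill fits, normalized to E2 and DMSO.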
Regarding `Cc1cc(C)cc(N)c1`, the result was inactive.

In the case of `Cc1ccc(C)cc1`, the outcome was inactive.

Consider `c1ccc2c(c1)ccc1ncccc12`, for which the result was inactive.

On to `O=C(O)CCSSCCC(=O)O`, for which the outcome was inactive.

Turning to `CC(CCl)OC(C)CCl` (configuration not stated), the result was inactive.

`CCCC(Cl)CCCC(Cl)CCC(Cl)CCC(Cl)CCC(Cl)CCCC(Cl)CCC` (configuration not stated): the outcome was inactive.

As to `CC(=O)Nc1ccc(N)cc1`, the outcome was inactive.

Consider `Nc1cc(S(=O)(=O)O)ccc1O`, for which the outcome was inactive.

As for `Nc1cccc(S(=O)(=O)O)c1`, the outcome was inactive.

Turning to `Cc1ccc2oc(=O)ccc2c1`, the outcome was inactive.

Regarding `NC(=O)c1cccc([N+](=O)[O-])c1`, the result was inactive.

In the case of `Nc1ccc(Cl)cc1[N+](=O)[O-]`, the result was inactive.

With `Nc1cccc([N+](=O)[O-])c1`, the outcome was inactive.

With `Oc1c(Cl)ccc(Cl)c1Cl`, the outcome was inactive.

Regarding `C[C@@H]1CC2(OC3C[C@@]4(C)C5=CC[C@H]6C(C)(C)C(O[C@@H]7OC[C@@H](O)[C@H](O)[C@H]7O)CC[C@@]67C[C@@]57CC[C@]4(C)C31)OC(O)C1(C)OC21` (some centres not stated), the outcome was inactive.

On to `Cc1ccc(N(C)C)cc1`, for which the result was inactive.

As for `C1COC1`, the result was inactive.

In the case of `O=C1CCCCC1`, the result was inactive.

In the case of `Cc1cccc([N+](=O)[O-])c1C(=O)O`, the result was inactive.

`BrC(Br)C(Br)Br`: the result was inactive.

As for `c1ccsc1`, the outcome was inactive.

On to `ClCCl`, for which the result was inactive.

With `Nc1ccc(F)cc1F`, the outcome was inactive.

For the molecule `CCC(C)(C)C(=O)O`, the result was inactive.

As for `CC(N)CN` (configuration not stated), the outcome was inactive.

Regarding `COc1ccc(OC)cc1`, the result was inactive.

As for `C1CCC2OC2C1` (configuration not stated), the outcome was inactive.

With `Cc1ccc2cccnc2c1`, the outcome was inactive.

In the case of `CCOc1cc(OCC)c(C(C)=O)cc1OCC`, the outcome was inactive.

With `CCN(Cc1ccccc1)c1ccccc1`, the outcome was inactive.

In the case of `O=C1NC(=O)c2cc([N+](=O)[O-])ccc21`, the outcome was inactive.

As to `CC(C)=C1CCC(C)CC1=O` (configuration not stated), the result was inactive.

With `CNC(=O)N(c1ccccc1)c1ccccc1`, the outcome was inactive.

With `OCCO`, the result was inactive.

Take `CC(C)(O)CCC(C)(C)O`: the outcome was inactive.

In the case of `Cc1cccc(C(=O)O)c1`, the outcome was inactive.

Regarding `C/C(C=O)=C/c1ccccc1`, the result was inactive.

Turning to `Cc1cccc(C)c1O`, the outcome was inactive.

`CC(C)c1ccccc1`: the outcome was inactive.
